# In the supplement of paper PMC3334620:
# Whole data set: some 33,000 sequences, median “E-score (-0.5 to 0.5)” near -0.012, cut for the highest 2% near 0.27. For the sample, the highest values were picked, then their nearest neighbours and some sequences at random.
# Target: T1, Vhr1 (UniProt P40522)
# T1 sequence: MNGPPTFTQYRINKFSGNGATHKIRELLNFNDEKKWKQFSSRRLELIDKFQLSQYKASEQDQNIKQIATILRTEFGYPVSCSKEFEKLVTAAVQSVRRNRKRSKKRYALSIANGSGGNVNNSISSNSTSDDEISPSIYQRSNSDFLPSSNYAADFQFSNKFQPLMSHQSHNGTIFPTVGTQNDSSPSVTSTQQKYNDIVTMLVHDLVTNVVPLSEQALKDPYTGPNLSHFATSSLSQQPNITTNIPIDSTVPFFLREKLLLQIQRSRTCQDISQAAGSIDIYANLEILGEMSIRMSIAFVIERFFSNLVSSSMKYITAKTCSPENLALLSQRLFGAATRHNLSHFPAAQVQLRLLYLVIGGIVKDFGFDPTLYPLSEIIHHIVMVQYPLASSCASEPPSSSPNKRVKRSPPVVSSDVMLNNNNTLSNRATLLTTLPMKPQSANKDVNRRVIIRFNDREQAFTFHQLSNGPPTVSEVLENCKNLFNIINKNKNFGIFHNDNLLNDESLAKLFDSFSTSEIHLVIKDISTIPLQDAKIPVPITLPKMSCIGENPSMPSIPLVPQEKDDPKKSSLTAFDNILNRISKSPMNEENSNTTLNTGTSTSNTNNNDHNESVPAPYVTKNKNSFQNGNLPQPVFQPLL
# Assay: PBM E-score (8-mer binding enrichment) (E-score (-0.5 to 0.5)); higher = stronger / more preferred TF binding
# Settings: protein concentration: 200 nM; construct: GST-full length
# In short: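 The E-score, a modified Wilcoxon-Mann-Whitney statistic, was computed by the Universal PBM Analysis Suite for every ungapped eight-base word pooled with its reverse complement. Scans behind it were normalised with masliner after bound GST-tagged yeast transcription factors were detected with fluorescent anti-GST. The proteins, at about 100-200 nM, had been applied to universal all-10-mer Agilent arrays made double-stranded by primer extension.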
row,Sequence,PBM E-score
1,ATCATGGA,0.22
2,GGTAGTGA,0.159
3,AGAAGCGC,0.16
4,CAATGGTC,0.115
5,CGAGCTCG,0.307
6,ACTATCAT,0.251
7,GCCCACCA,-0.125
8,ATATTCTA,0.122
9,TAGTCACA,0.394
10,CGTTTCGC,-0.0307
11,GATCATCC,0.141
12,ACTGACTA,0.295
13,CAGCCAGG,0.0621
14,AGTCGGAC,-0.0678
15,AGAGCCTC,-0.228
16,GCGTCAGC,-0.256
17,ACTCAATG,0.159
18,CGTCAGGA,-0.0893
19,CAACTCAC,0.263
20,AATACAGG,0.111
21,CTGAGATA,-0.128
22,ACCGTTCA,-0.0238
23,GTAGTCCA,-0.0646
24,CCTGACGA,0.0859
25,GCGAGTAA,0.2
26,AGACACAT,0.0642

row,Sequence,PBM E-score
1,ACCGCCCC,0.325
2,ACACTCAC,0.281
3,AGGGGCGC,0.0808
4,TAGTCGAA,0.0212
5,ATGATTGC,0.345
6,CGAATAAG,0.0236
7,ATTGAAGC,-0.163
8,GAATCAAC,0.247
9,GCTCCTCA,-0.363
10,AGGACTAA,0.054
11,CTTGCCCA,-0.177
12,TCGAGTCA,0.399
13,ACACGGAG,-0.0139
14,CAACTCAG,0.0745
15,ACTACCAT,0.278
16,AGCAGCGG,0.0635
17,ACTGGTGG,0.0234
18,ACATAGCT,-0.216
19,CGAATCTC,-0.0376
20,AGGGTGGA,0.0785
21,ATGTCTCC,0.175
22,ATGAGTTC,0.00071
23,CCCTTAAC,-0.168
24,TCGTCACA,0.0377
25,CGTCACGC,-0.208
26,CTACTCAA,0.113

row,Sequence,PBM E-score
1,GGATCCGA,-0.0296
2,CTCACCCA,0.342
3,AGACTCAT,0.353
4,ATATATCC,0.273
5,GCGTGTAA,-0.0131
6,GGGAGTTA,-0.144
7,CCGACTGA,-0.0635
8,CCGTGGCG,0.189
9,GACTCCTA,0.384
10,ACACACAC,0.316
11,AGTGAGTC,0.466
12,ATCATTAC,0.274
13,GCGAGCAA,-0.12
14,CGGAGTAC,0.0632
15,TGTCATAA,-0.0558
16,GGCTAACA,-0.0545
17,CAAGTCAA,-0.0643
18,AATAATCA,0.203
19,GTAGGGTA,0.0298
20,CATGAGGC,-0.159
21,CTGTCACA,0.025
22,GCCATGCC,0.00234
23,GCTATATA,0.0669
24,CCGCCTTC,0.0298
25,ACAGTTCA,0.0273
26,CGACAGAG,0.0418

row,Sequence,PBM E-score
1,ACGATGCC,-0.257
2,AAGTCGGC,-0.177
3,ACCCATGA,0.287
4,AATCATCC,0.405
5,CAACTCCG,-0.0132
6,GACTATGA,0.289
7,GATACATA,0.332
8,CGTACCCA,0.16
9,GACTATAA,0.0359
10,ACCTGGAC,0.0512
11,ATGAGTTG,0.173
12,CTTACCCC,-0.156
13,ACTCAGGG,0.27
14,CAGTGTGA,0.285
15,AAGAGGGT,-0.255
16,ATAGTCCC,0.0218
17,AAGATTTG,-0.09
18,ACCACAAC,0.258
19,AAGTGACA,0.0587
20,GAGTCCGA,0.308
21,CTGGAGTC,0.356
22,TATGATGA,0.286
23,CCTATCTA,-0.245
24,GGTACTTA,-0.103
25,AGGATCCA,0.0343
26,CCAATGGG,-0.103

row,Sequence,PBM E-score
1,ACTAGGCT,0.154
2,CGTGACGC,-0.144
3,GATCAGGC,-0.00147
4,ATTAGTCG,0.279
5,GGCAAAGA,-0.0131
6,CTCCAATC,0.0374
7,CCTAGTCA,0.309
8,CCAGACAC,-0.0651
9,CGGCAGCC,0.282
10,AACAGACC,0.0701
11,GTTGAAAC,-0.0891
12,ACTAGACG,-0.048
13,AAGTCATA,0.316
14,ACCGATGA,0.00055
15,CTACTTAA,-0.204
16,ATCGTCTA,0.0131
17,AACTCCTC,-0.268
18,AAAGTACA,0.071
19,CCACAGCA,0.088
20,TACCAACA,0.145
21,AGTCATCG,0.44
22,AGTAGTTA,0.0583
23,ACATGAGG,-0.0901
24,GCAGCGAC,0.167
25,ACTACCAA,0.163
26,ATGAGATA,0.134

row,Sequence,PBM E-score
1,ACTGTAGA,0.0811
2,CCGCGCGG,0.346
3,CACGGTGG,0.273
4,CGGTCATC,0.124
5,AAGCACTA,-0.0763
6,ATAATATA,0.3
7,AACAGACA,0.285
8,CATAGTCA,0.37
9,AGGGCTCA,0.0814
10,CCTCGCCG,-0.118
11,CGAGACTA,0.202
12,ATGGTTCA,0.366
13,ACATGACA,0.206
14,CGTTGCCC,-0.166
15,CCCGAGTA,0.184
16,CAGAATGA,0.0955
17,CTGAATTA,-0.00808
18,TCAATTGA,-0.0329
19,GCCTTAGA,-0.114
20,TAAGCCGA,-0.13
21,CCTAGTCG,0.0391
22,TGCCACAA,0.0692
23,CCTCGGCC,0.00422
24,GACTCAAA,0.266
25,ACGAACCC,-0.119
26,CAGTCCGA,0.126

row,Sequence,PBM E-score
1,CATACATA,0.238
2,AACTCGGA,0.0616
3,CCAGTGGA,-0.118
4,ACTGAGCC,0.219
5,AACCCACA,0.168
6,CGATCCCG,0.0117
7,TCAAGCGA,-0.0594
8,AAGCCATT,0.0335
9,CAAAACAA,-0.13
10,GTAGTCAA,0.262
11,CCCATGAA,0.0105
12,AATGCTAC,0.072
13,AGTAATCA,0.303
14,ACTATGTG,0.292
15,CTGAGTAC,0.175
16,AGTCCACT,-0.158
17,ATGACTTA,0.349
18,ACTATGTA,0.207
19,ATGATTGG,0.178
20,ATGGCTCG,0.231
21,CCCGCCGG,0.134
